# ADAM17 inh – inhibits human ADAM17; recombinant ADAM17, EDANS/DABCYL FRET peptide cleavage; inhibition, % at 6.95 µM; 370,000 tested, 0.83% active;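 active means inhibition above the mean of compounds lying between control limits plus 3 SD, set per campaign, cut at about 8.5% in these data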
# PLC-gamma1 inh – inhibitors of human phospholipase C gamma1. purified PLC-gamma1, fluorogenic substrate, fluorescence. inhibition, % at 12.2 µM. P19174. 370,000 tested, 0.84% active. AID 720700; in the data active means inhibition above about 9.5%
# proKLK7 act – proKLK7 (human) activation, primary screen; P49862; purified proKLK7, EDANS-DABCYL substrate fluorescence; 100% is mature enzyme control, 0% vehicle; activation, % at 7 µM; 370,000 tested, 0.9% active; AID 652039;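 active means activation above the mean of all tested compounds plus 3 SD, computed per campaign excluding outliers beyond control limits, cut at about 13% in these data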
# ADAM10 inh – ADAM10 inhibition, QFRET primary screen | inhibition, % at 7 µM | recombinant ADAM10, EDANS/DABCYL FRET peptide cleavage, 3 h | O14672 | AID 720582 | 370,000 tested, 0.62% active;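 active means inhibition above a per-campaign cutoff equal to the mean of compounds falling between control-based bounds plus 3 SD, cut at about 20% in these data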
# Target sequence (O14672 214-748 limits assumed): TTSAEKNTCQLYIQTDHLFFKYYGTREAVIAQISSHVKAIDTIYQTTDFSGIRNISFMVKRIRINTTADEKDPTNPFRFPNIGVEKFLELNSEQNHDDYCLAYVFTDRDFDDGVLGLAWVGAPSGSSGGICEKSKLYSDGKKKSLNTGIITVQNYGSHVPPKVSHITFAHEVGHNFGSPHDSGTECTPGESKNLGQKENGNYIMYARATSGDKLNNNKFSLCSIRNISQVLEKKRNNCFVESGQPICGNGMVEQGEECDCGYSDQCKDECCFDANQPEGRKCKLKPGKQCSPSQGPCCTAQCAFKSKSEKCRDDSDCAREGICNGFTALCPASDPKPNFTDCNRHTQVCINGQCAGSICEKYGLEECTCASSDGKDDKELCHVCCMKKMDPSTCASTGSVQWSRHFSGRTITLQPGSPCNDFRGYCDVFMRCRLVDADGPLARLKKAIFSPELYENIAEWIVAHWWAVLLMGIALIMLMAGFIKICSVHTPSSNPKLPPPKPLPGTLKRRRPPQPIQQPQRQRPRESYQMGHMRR
# PLCb3 inh – blocks human PLC-beta3 enzyme activity | Q01970 | Purified PLC-beta3, fluorogenic substrate, fluorescence | inhibition, % at 12.2 µM | 370,000 tested, 0.18% active | AID 720704; in the data active means inhibition above about 11%
# ADAM10 ctr – counter-screen for ADAM17 exosite inhibitors: inhibitors of human ADAM10; inhibition, % at 6.95 µM; 2,900 tested, 47% active; shares compounds with ADAM17 inh; recombinant ADAM10, EDANS/DABCYL FRET peptide cleavage, 3 h; AID 743256;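 active means mean inhibition over the triplicate runs exceeds the activity threshold set in the earlier primary screen, cut at about 20% in these data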
# ADAM17 confirm – human ADAM17 inhibition, confirmation; shares compounds with ADAM17 inh; AID 743257; recombinant ADAM17, EDANS/DABCYL QFRET peptide cleavage; inhibition, % at 6.95 µM; 2,900 tested, 65% active;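 active means mean inhibition across replicates above the hit cutoff set in the primary screen, cut at about 8.5% in these data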
# Numbers stand for hits; . = inactive; / = no result shown. This is a sample that favours compounds with a hit; in the whole collection about 2.9% have one here.
SMILES,ADAM17 inh,PLC-gamma1 inh,proKLK7 act,ADAM10 inh,PLCb3 inh,ADAM10 ctr,ADAM17 confirm
COc1ccc(CN(C)C(=O)c2cc(-c3ccccc3)nc3ccc(C)cc23)c(OC)c1,11.9,.,.,.,.,.,.
CC(C)(C)c1ccc(-c2nc(NCc3cccnc3)c3ccccc3n2)cc1,13,.,.,.,.,.,12
COc1ccccc1C(=O)n1ccc2ccc(-c3ccc4ccn(Cc5ccc(C#N)cc5)c4c3)cc21,.,.,.,.,.,/,/
Cc1c(NC(=O)C2CCCN(S(=O)(=O)c3ccc(Cl)s3)C2)c(=O)n(-c2ccccc2)n1C (stereo not drawn),.,.,.,.,.,/,/
C#CCN1CC(N(C)CCOC(=O)c2cc3ccccc3[nH]2)CS1(=O)=O (stereo not drawn),.,.,.,.,.,/,/
COc1ccc(C2=NOC(C(=O)Nc3cc(C)on3)C2)cc1 (stereo not drawn),.,.,.,.,.,/,/
COc1ccc(C)cc1NC(=O)CSc1nnc(COc2ccc(C)cc2)n1Cc1ccco1,10.8,.,.,.,.,25.9,14.7
Cc1ccc(/C(CSc2nccn2-c2ncc(C(F)(F)F)cc2Cl)=N\O)cc1,15,.,.,.,.,.,9.1
CC(C)(C)NC(=O)NC(=O)COC(=O)CCCc1c[nH]c2ccccc12,12,.,.,.,.,.,.
Cc1cccc(C(=O)NCCc2nnc(SCC(=O)Nc3cccc(C(=O)O)c3)n2C)c1,.,.,.,.,.,/,/
CCc1cc(=O)oc2c3c(cc(OCC(=O)Nc4cccnc4)c12)OC(C)(C)CC3,.,.,.,.,.,/,/
N/C(=N\N=C\c1ccc(O)c(O)c1)c1nonc1N,.,.,.,.,.,/,/
O=C(O)c1ccccc1-c1nc2ccccc2[nH]1,.,.,.,.,.,/,/
O=C(O)CCC(=O)c1c[nH]c2ccccc12,8.9,.,.,.,.,.,20
Cc1cc(C)cc(-n2c(SCC(=O)NCc3ccco3)nc3ccccc3c2=O)c1,10.4,.,.,.,.,.,8.7
Cc1cccc(N2CCN(S(=O)(=O)c3ccc4c(c3)C(C)(C)C(=O)N4C)CC2)c1C,8.8,.,.,.,.,.,.
CCC(C(=O)NCc1ccco1)N(C(=O)CNS(=O)(=O)c1ccccc1)C1CCCCC1 (stereo not drawn),.,.,.,.,.,/,/
O=C(c1cc(Cl)cc(Cl)c1)N1CC[C@H]2[C@H](CCCN2Cc2ccccc2)C1,.,.,.,.,.,/,/
N#CCCN(C(=O)COC(=O)c1cccc(S(=O)(=O)Nc2ccc([N+](=O)[O-])cc2)c1)c1ccccc1,9.2,.,.,.,.,.,.
CC(C)(C)OC(=O)N1CCCC(C(=O)Nc2cccc(C(=O)NCCCc3ccccc3)c2)C1 (stereo not drawn),12.0,.,.,.,.,.,10.4
CCOC(=O)c1c(NC(=O)CSc2c[nH]c3ccccc23)sc2c1CCC2,9.8,.,.,.,.,33.6,20.6
O=C(CN1C(=O)c2ccccc2S1(=O)=O)Nc1cc(S(=O)(=O)N2CCCCC2)ccc1Cl,10.4,.,.,.,.,.,13.1
Cc1ccc(NS(=O)(=O)c2cc([N+](=O)[O-])ccc2NNC(=S)Nc2cc(C)ccc2C)c(C)c1,10,.,.,20,.,34,22
O=C(NNC(=O)c1ccc(Cl)cc1Cl)Nc1ccccc1,.,.,.,.,.,/,/
CCCOc1ccccc1C(=O)N(Cc1cccs1)C1CCS(=O)(=O)C1 (stereo not drawn),10,.,.,.,12,.,.
SMILES,ADAM17 inh,PLC-gamma1 inh,proKLK7 act,ADAM10 inh,PLCb3 inh,ADAM10 ctr,ADAM17 confirm
Cc1ccc2nc(-c3ccco3)c(CC(C)(C)C)n2c1,.,.,.,.,.,/,/
O=S(Cc1ccc(Br)cc1)Cc1nnc(SCc2ccc(Cl)cc2)n1-c1ccccc1 (stereo not drawn),8.6,.,.,.,.,27.2,14.8
N#Cc1c(-c2ccccc2F)cc(-c2cccnc2)nc1N,.,.,.,.,.,/,/
C[C@H]1CN([C@@H](C)CO)C(=O)Cc2cc(NC(=O)C3CC3)ccc2O[C@H]1CN(C)Cc1ccc(Oc2ccccc2)cc1,9.3,.,.,.,.,28.8,18.8
O=C(Cc1cccs1)Nc1nc(-c2ccc(F)c(F)c2)cs1,.,.,.,.,.,/,/
O=C(Nc1ccc(Br)cc1)c1ccc(F)c(S(=O)(=O)NCc2cccs2)c1,9.3,.,.,20,.,25,16
CCOC(=O)C(=CNc1cccnc1Oc1ccc(C)c2c1CCC2)C(=O)OCC,.,.,.,.,.,/,/
O=C(CCNS(=O)(=O)c1ccccc1)NCCCSc1ccccc1,.,.,.,.,.,/,/
CC1C(=O)OC2C1CCC1(C)C3(C)C(=O)C=CC213 (stereo not drawn),.,.,.,.,.,/,/
COc1ccc(-c2ccc(-c3noc(-c4ccc(OC)c(OC)c4)n3)c(OC)n2)cc1,.,.,.,.,.,/,/
COc1ccc(C[C@H]2CN3C(=NC[C@@H]3C)N2CCNC(=O)CCC2CCCCC2)cc1,11,.,.,.,.,.,.
Cc1ccc2c(c1)C1CS(=O)(=O)N(Cc3ccc(F)cc3)CN1C2 (stereo not drawn),.,.,.,.,.,/,/
N/C(=N\N=C\c1ccc(O)cc1)c1nonc1N,10,11,.,.,.,.,9.2
COc1ccc(C(C(=O)N(C)C2CCCC2)N(Cc2ccc(F)cc2)C(=O)c2csc3ccc(Cl)cc23)cc1OC (stereo not drawn),.,.,.,.,.,/,/
CCOC(=O)c1ccc(NC(=S)N2CCN(C)CC2)cc1,.,.,.,.,.,/,/
O=C(CN1CCN(S(=O)(=O)c2ccc(F)cc2)CC1)c1ccc(O)c(O)c1,.,.,.,.,.,/,/
CC(C)(C)[C@@H]1COC(=O)[C@H](Cc2ccc(F)cc2)CC/C=C\C[C@H](CC(=O)N(CCO)Cc2ccccc2)C(=O)N1,11,.,.,.,.,.,.
Cc1ccc(NC(=S)NNC(=O)c2c([N+](=O)[O-])c(C)nn2C)cc1,12,.,.,.,.,25,12
CCCCCCn1c(=O)n2n(c1=O)[C@@H]1CN(S(=O)(=O)c3ccc(C)cc3)C[C@]1(O)[C@@H](OC(=O)NCc1ccc(OC)c(OC)c1)C2,9.8,.,.,.,.,23,14
C[C@]12CCC(=O)C=C1CC[C@@H]1[C@@H]2[C@@H](O)C[C@@]2(C)[C@H]1CC[C@]2(O)C(=O)COC(=O)CCC(=O)O,8.8,.,.,.,.,.,.

# Screening results (PubChem)
